Laboratory results as given in PubChem BioAssay (NCATS).
Records with an inconclusive call do not appear. Active and inactive are the calls of the source. Calls come from the whole dose curve; as a rule, active = well fitted cell-killing curve with a large enough effect; inconclusive = small, poorly fitted or top-dose-only effect; inactive = flat fitted curve, though single readings scatter.

Key:
[1] = Cell Viability - LYMP2-007 (AID 979); conditions: LYMP2-007 lymphoblastoid cell viability; series mostly up to 92.2 µM;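 note: cells exposed to compound for 24 h before reading; nearly all actives have a fitted effect of over 60% in size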
In short: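 Measured via luciferase-based ATP quantitation: lymphoblastoid cells, 24 hr compound exposure at 37 C, AC50 from Hill fits.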

[2] = Cell Viability - LYMP2-008 (AID 980); conditions: LYMP2-008 lymphoblastoid cell viability, qHTS; series mostly up to 92.2 µM;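 note: cells exposed to compound for 24 h at 37 °C; nearly all actives have a fitted effect of over 60% in size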
In short: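 Measured: ATP-dependent luminescence, proportional to viable cell number, in human lymphoblastoid cells treated 24 hr with compound in complete culture medium. Values are AC50s from Hill-equation modelling of qHTS titrations.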

[3] = Cell Viability - LYMP2-010 (AID 981); conditions: LYMP2-010 lymphoblastoid cell viability, qHTS; series mostly up to 92.2 µM;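 note: cells exposed to compound for 24 hours at 37 °C; nearly all actives have a fitted effect of over 55% in size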
In short: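 This 24 hr viability screen uses LYMP2-010 lymphoblastoid cells, quantifies ATP via luciferase luminescence, and derives AC50 from Hill fits of qHTS concentration-response data.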

[4] = Cell Viability - LYMP2-012 (AID 982); conditions: LYMP2-012 lymphoblastoid cell viability qHTS; series mostly up to 92.2 µM;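 note: cellular ATP by luciferase luminescence where a drop means cytotoxicity; cells exposed to compound for one day before reading; nearly all actives have a fitted effect of over 55% in size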
[5] = Cell Viability - LYMP2-016 (AID 984); conditions: LYMP2-016 lymphoblastoid cell viability, qHTS; series mostly up to 92.2 µM;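 note: cells exposed to compound for 24 hours at 37 °C; nearly all actives have a fitted effect of over 55% in size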
In short: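 Cells were seeded at 2500 per well and rested 5 hr before a 24 hr compound exposure at 37 C. Viability was then gauged as cellular ATP by luciferase luminescence, with AC50 values fitted to the Hill equation.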

[6] = Cell Viability - LYMP2-018 (AID 985); conditions: LYMP2-018 lymphoblastoid cells, viability (qHTS); series mostly up to 92.2 µM; note: nearly all actives have a fitted effect of over 50% in size
In short: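 In this qHTS viability assay, cells are treated for 24 hr and cellular ATP is quantified by luciferase-based luminescence, with tetraoctylammonium bromide as positive control.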

[7] = Cell Viability - LYMP2-020 (AID 986); conditions: series mostly up to 92.2 µM;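 note: cells exposed to compound for 24 h at 37 °C; nearly all actives have a fitted effect of over 55% in size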
In short: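 Cells at 2500 per well receive a 24 hr compound exposure at 37 C. Viability is measured as ATP-dependent luciferase luminescence, with AC50 modeled from qHTS concentration-response curves.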

[8] = Cell Viability - LYMP2-022 (AID 987); conditions: LYMP2-022 lymphoblastoid cell viability; series mostly up to 92.2 µM; note: nearly all actives have a fitted effect of over 55% in size
In short: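 In this qHTS cytotoxicity screen, compound titrations were incubated 24 hr at 37 C with human lymphoblastoid cells in complete medium. Luciferase-based ATP luminescence provided the viability signal.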

[9] = Cell Viability - LYMP2-024 (AID 988); conditions: LYMP2-024 lymphoblastoid cell viability; series mostly up to 92.2 µM; note: nearly all actives have a fitted effect of over 60% in size
In short: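 Cells at 2500 per well received compound for 24 hr after a 5 hr settling period. Viability was scored by CellTiter-Glo luminescence, with AC50 from Hill fits.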

[10] = Cell Viability - LYMP2-026 (AID 989); conditions: LYMP2-026 lymphoblastoid cell viability, qHTS; series mostly up to 92.2 µM;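 note: cells exposed to compound for 24 h at 37 °C; nearly all actives have a fitted effect of over 50% in size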
In short: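 Acute toxicity screen in complete culture medium, with 24 hr compound exposure at 37 C. Viability read as cellular ATP via luciferase reaction, with tetraoctylammonium bromide (6.4pM to 92 uM) as positive control.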

Measured: outcome

CCCCCC(N)=O
inactive: all assays above

CC(=O)Nc1cccc(O)c1
inactive: all assays above

CC(=O)NS(=O)(=O)c1ccc(N)cc1
inactive: all assays above

CCCCCCCC(=O)OCC(COC(=O)CCCCCCC)OC(=O)CCCCCCC
inactive: all assays above

Nc1ccc(S(=O)(=O)c2ccc(N)cc2)cc1
inactive: all assays above

COc1ccc(O)cc1
inactive: all assays above

CCN(CC)C(=O)c1cccc(C)c1
inactive: all assays above

FC(F)(F)C(Cl)Br (stereo unspecified)
inactive: all assays above

O=C(O)CCCCC1CCSS1 (stereo unspecified)
inactive: all assays above

CC(=O)Nc1ccccc1
inactive: all assays above

Cc1cc(C)nc(NS(=O)(=O)c2ccc(N)cc2)n1
inactive: all assays above

CC(=O)Nc1ccc(C(=O)O)cc1
inactive: all assays above

CC1CC(OC(=O)c2ccccc2O)CC(C)(C)C1 (stereo unspecified)
inactive: all assays above

O=C1c2cccc(O)c2C(=O)c2c(O)cccc21
inactive: [1] | [2] | [7] | [8] | [9] | [10]

Cc1c(N(C)C)c(=O)n(-c2ccccc2)n1C
inactive: all assays above

O=C1C(c2[nH]c3ccccc3c2O)=Nc2ccccc21
inactive: all assays above

CC(=O)OCC(COC(C)=O)OC(C)=O
inactive: all assays above

CCCCOC(=O)c1ccc(N)cc1
inactive: all assays above

CCCC(O)C(CC)CO (stereo unspecified)
inactive: all assays above

C=CCNC(N)=S
inactive: all assays above

Cc1cc(=O)[nH]c(=S)[nH]1
inactive: all assays above

O=C(c1ccccc1)C(O)c1ccccc1 (stereo unspecified)
inactive: all assays above
